Assay results reported in ChEMBL document CHEMBL2218924, “A broad activity screen in support of a chemogenomic map for kinase signalling research and drug discovery” (Biochem J, 2013).

The compounds below were run against T1, Protein kinase C zeta type (Homo sapiens) (UniProt Q05513). Conditions: at 1 µM; call rule not given here.
T1 sequence (whole entry): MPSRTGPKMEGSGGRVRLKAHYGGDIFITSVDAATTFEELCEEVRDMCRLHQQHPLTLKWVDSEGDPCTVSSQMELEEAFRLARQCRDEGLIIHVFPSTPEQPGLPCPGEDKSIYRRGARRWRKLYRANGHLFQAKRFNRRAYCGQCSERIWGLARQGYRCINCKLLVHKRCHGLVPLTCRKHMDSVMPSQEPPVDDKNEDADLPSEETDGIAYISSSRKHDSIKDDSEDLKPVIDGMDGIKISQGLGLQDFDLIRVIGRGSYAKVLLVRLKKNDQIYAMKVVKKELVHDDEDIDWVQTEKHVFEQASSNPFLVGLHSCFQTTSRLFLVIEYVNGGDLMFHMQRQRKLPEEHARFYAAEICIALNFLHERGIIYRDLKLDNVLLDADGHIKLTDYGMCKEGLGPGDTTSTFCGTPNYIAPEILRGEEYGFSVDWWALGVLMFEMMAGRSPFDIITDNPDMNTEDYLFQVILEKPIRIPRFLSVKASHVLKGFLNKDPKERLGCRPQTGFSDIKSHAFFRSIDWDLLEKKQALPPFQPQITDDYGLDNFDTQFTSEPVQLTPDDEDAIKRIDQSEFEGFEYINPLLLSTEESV

SMILES | residual activity
C[S+]([O-])c1ccc(-c2nc(-c3ccc(F)cc3)c(-c3ccncc3)[nH]2)cc1 (stereo not given) | 108% (inactive)
CC(C)(C)c1cc(C=C(C#N)C#N)cc(Br)c1O | 99% (inactive)
COC(=O)[C@@]1(O)C[C@H]2O[C@]1(C)n1c3ccccc3c3c4c(c5c6ccccc6n2c5c31)C(=O)NC4 | 52% (inactive)
COc1cc2ncnc(Nc3ccc(OCc4ccccc4)cc3)c2cc1OC | 101% (inactive)
O=c1[nH]c2ccccc2n1C1CCN(Cc2ccc(-c3nc4cc5[nH]cnc5cc4nc3-c3ccccc3)cc2)CC1 | 109% (inactive)
CCc1nc(-c2ccc(OC)cc2)[nH]c1-c1ccncc1 | 105% (inactive)
O=C1Nc2ccc3ncsc3c2/C1=C/c1c[nH]cn1 | 86% (inactive)
O=C1c2ccccc2-c2nc3nnnn3nc21 | 113% (inactive)
CC(C)[C@H](CO)Nc1nc(Nc2cccc(Cl)c2)c2ncn(C(C)C)c2n1 | 101% (inactive)
O=[N+]([O-])/C=C/c1ccc2c(c1)OCO2 | 93% (inactive)

These compounds were tested against T2, Mitogen-activated protein kinase kinase kinase 5 (Homo sapiens) (UniProt Q99683). Conditions: at 10 µM.
T2 sequence (whole entry): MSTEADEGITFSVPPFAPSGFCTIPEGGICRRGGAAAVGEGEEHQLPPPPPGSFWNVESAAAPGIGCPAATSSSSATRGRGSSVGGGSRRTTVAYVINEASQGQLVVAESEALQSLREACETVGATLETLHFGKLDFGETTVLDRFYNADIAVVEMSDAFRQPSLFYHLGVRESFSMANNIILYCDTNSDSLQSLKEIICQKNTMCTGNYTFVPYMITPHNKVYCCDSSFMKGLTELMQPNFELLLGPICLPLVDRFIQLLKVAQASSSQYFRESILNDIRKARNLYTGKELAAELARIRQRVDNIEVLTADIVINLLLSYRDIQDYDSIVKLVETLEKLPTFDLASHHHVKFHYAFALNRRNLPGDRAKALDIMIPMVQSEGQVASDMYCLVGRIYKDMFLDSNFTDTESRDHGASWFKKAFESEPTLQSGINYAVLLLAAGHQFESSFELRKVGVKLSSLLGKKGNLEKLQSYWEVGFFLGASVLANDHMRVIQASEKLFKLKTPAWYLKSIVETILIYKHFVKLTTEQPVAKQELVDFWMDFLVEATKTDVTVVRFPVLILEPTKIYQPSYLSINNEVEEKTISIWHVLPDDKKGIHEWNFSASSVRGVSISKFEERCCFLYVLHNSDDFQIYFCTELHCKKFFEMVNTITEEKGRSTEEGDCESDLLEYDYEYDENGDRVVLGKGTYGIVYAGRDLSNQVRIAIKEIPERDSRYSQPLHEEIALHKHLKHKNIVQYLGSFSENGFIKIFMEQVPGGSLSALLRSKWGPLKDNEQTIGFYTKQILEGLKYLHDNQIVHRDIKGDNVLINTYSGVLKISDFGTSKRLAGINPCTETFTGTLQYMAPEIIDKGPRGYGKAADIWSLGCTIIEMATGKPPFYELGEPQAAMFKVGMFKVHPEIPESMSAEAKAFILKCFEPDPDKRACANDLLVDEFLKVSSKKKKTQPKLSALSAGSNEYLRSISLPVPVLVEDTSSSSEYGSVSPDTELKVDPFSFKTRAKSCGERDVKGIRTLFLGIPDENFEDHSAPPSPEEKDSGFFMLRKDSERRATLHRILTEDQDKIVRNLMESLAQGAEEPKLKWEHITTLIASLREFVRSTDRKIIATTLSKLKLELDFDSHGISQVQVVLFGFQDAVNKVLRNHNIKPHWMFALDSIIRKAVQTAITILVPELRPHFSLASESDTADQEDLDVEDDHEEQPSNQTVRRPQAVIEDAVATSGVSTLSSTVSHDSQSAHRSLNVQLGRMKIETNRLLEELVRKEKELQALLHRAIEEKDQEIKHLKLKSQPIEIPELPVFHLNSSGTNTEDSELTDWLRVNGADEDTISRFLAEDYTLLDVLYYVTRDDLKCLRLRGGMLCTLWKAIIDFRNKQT

SMILES | residual activity [%]
N/C(=N\[N+](=O)[O-])N/N=C\c1ccc(-c2cccc([N+](=O)[O-])c2)o1 | 86
C[S+]([O-])c1ccc(-c2nc(-c3ccc(F)cc3)c(-c3ccncc3)[nH]2)cc1 (stereo not given) | 105
CC(C)(C)c1cc(C=C(C#N)C#N)cc(Br)c1O | 109
COc1cc(OC)c(/C=C2\C(=O)Nc3ccccc32)c(OC)c1 | 90
O=C1NC(=O)c2c1c1c3ccccc3n3c1c1c2c2ccccc2n1C1CCC3O1 | 60
CCn1cnc2c(Nc3cccc(Cl)c3)nc(N[C@@H]3CCCC[C@@H]3N)nc21 | 89
c1cc(-c2cnn3cc(-c4ccc(OCCN5CCCCC5)cc4)cnc23)ccn1 | 84
COC(=O)[C@@]1(O)C[C@H]2O[C@]1(C)n1c3ccccc3c3c4c(c5c6ccccc6n2c5c31)C(=O)NC4 | 0
COc1cc2ncnc(Nc3ccc(OCc4ccccc4)cc3)c2cc1OC | 92
O=c1[nH]c2ccccc2n1C1CCN(Cc2ccc(-c3nc4cc5[nH]cnc5cc4nc3-c3ccccc3)cc2)CC1 | 96
COc1ccc2c(c1)/C(=C/c1cnc[nH]1)C(=O)N2 | 41
O=C1Nc2ccc3ncsc3c2/C1=C/c1c[nH]cn1 | 7
O=C1c2ccccc2-c2nc3nnnn3nc21 | 143
CC(C)[C@H](CO)Nc1nc(Nc2cccc(Cl)c2)c2ncn(C(C)C)c2n1 | 96
O=[N+]([O-])/C=C/c1ccc2c(c1)OCO2 | 90

What follows are compounds tested against Tyrosine-protein kinase ABL1 (Homo sapiens) (UniProt P00519). Conditions: at 1 µM.
Tyrosine-protein kinase ABL1 (Homo sapiens), sequence (P00519 whole entry): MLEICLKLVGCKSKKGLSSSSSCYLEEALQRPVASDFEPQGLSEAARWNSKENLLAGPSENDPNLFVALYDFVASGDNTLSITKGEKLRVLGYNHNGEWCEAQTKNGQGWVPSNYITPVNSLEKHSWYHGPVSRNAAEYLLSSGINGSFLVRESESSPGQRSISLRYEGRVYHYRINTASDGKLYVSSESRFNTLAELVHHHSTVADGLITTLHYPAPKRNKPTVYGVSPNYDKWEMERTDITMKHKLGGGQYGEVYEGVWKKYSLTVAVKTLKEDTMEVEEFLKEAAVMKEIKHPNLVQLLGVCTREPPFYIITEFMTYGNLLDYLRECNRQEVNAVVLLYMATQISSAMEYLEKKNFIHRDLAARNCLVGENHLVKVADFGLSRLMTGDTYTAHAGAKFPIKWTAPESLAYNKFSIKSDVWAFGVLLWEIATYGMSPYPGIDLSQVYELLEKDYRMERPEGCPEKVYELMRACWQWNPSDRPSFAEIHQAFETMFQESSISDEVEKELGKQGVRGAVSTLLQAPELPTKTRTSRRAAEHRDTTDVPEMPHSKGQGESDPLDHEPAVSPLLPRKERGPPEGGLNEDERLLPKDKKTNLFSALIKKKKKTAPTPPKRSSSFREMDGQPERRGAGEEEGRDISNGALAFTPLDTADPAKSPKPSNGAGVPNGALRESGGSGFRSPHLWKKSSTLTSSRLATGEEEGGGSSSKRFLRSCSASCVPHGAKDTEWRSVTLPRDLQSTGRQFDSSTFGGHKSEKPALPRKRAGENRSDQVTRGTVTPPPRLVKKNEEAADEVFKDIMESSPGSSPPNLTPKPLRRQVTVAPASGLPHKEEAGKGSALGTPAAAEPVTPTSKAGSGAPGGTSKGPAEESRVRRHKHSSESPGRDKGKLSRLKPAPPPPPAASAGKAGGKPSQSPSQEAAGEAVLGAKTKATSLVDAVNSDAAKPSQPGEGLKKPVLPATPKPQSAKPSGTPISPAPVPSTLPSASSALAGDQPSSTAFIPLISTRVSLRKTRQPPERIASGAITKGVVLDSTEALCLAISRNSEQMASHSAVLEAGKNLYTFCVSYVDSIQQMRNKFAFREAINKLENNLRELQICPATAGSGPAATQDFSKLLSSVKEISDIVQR

SMILES | residual activity [%]
CC(C)(C)c1cc(C=C(C#N)C#N)cc(Br)c1O | 80
COc1cc(OC)c(/C=C2\C(=O)Nc3ccccc32)c(OC)c1 | 104
COc1ccc2c(c[n+](C)c3c4cc5c(cc4ccc23)OCO5)c1OC | 85
CCn1cnc2c(Nc3cccc(Cl)c3)nc(N[C@@H]3CCCC[C@@H]3N)nc21 | 95
c1cc(-c2cnn3cc(-c4ccc(OCCN5CCCCC5)cc4)cnc23)ccn1 | 4
COC(=O)[C@@]1(O)C[C@H]2O[C@]1(C)n1c3ccccc3c3c4c(c5c6ccccc6n2c5c31)C(=O)NC4 | 80
COc1cc2ncnc(Nc3ccc(OCc4ccccc4)cc3)c2cc1OC | 93
O=c1[nH]c2ccccc2n1C1CCN(Cc2ccc(-c3nc4cc5[nH]cnc5cc4nc3-c3ccccc3)cc2)CC1 | 114
O=C1Nc2ccc3ncsc3c2/C1=C/c1c[nH]cn1 | 66
O=C1c2ccccc2-c2nc3nnnn3nc21 | 107
CC(C)[C@H](CO)Nc1nc(Nc2cccc(Cl)c2)c2ncn(C(C)C)c2n1 | 62
O=[N+]([O-])/C=C/c1ccc2c(c1)OCO2 | 96

These compounds were tested against Tyrosine-protein kinase ABL1 (Homo sapiens) (UniProt P00519). Conditions: at 10 µM.

SMILES | residual activity [%]
C[S+]([O-])c1ccc(-c2nc(-c3ccc(F)cc3)c(-c3ccncc3)[nH]2)cc1 (stereo not given) | 72
CC(C)(C)c1cc(C=C(C#N)C#N)cc(Br)c1O | 4
COc1cc(OC)c(/C=C2\C(=O)Nc3ccccc32)c(OC)c1 | 85
COc1ccc2c(c[n+](C)c3c4cc5c(cc4ccc23)OCO5)c1OC | 97
CCn1cnc2c(Nc3cccc(Cl)c3)nc(N[C@@H]3CCCC[C@@H]3N)nc21 | 40
c1cc(-c2cnn3cc(-c4ccc(OCCN5CCCCC5)cc4)cnc23)ccn1 | -4
COC(=O)[C@@]1(O)C[C@H]2O[C@]1(C)n1c3ccccc3c3c4c(c5c6ccccc6n2c5c31)C(=O)NC4 | 51
COc1cc2ncnc(Nc3ccc(OCc4ccccc4)cc3)c2cc1OC | 111
O=c1[nH]c2ccccc2n1C1CCN(Cc2ccc(-c3nc4cc5[nH]cnc5cc4nc3-c3ccccc3)cc2)CC1 | 137
O=C1Nc2ccc3ncsc3c2/C1=C/c1c[nH]cn1 | 20
O=C1c2ccccc2-c2nc3nnnn3nc21 | 112
CC(C)[C@H](CO)Nc1nc(Nc2cccc(Cl)c2)c2ncn(C(C)C)c2n1 | 14
O=[N+]([O-])/C=C/c1ccc2c(c1)OCO2 | 86
